# Test results as given in ChEMBL document CHEMBL4513146, “CO-ADD screening of Karazin Kharkiv National University (Ukraine) compounds”.
# Results with a measured potency or affinity are listed apart.
# Tests used:
# [1] = tested on: Klebsiella pneumoniae; conditions: Concentration 32 ug.mL-1;; ASSAY_TEST Inhibition of Bacterial Growth; detection method Absorption (OD600); MEDIA CAMHB; plate type 384well; NBS; CORNING #3640; time 18 hr
# [2] = tested on: Candida albicans; conditions: Concentration 32 ug.mL-1; ASSAY_TEST Inhibition of Fungal Growth; detection method Absorption (OD530)
# [3] = tested on: Cryptococcus neoformans; conditions: Concentration 32 ug.mL-1; ASSAY_TEST Inhibition of Fungal Growth; detection method Resazurin; Absorption (OD600-OD570); plate type 384well; NBS; CORNING #3640
SMILES,Inhibition [1] [%],Inhibition [2] [%],Inhibition [3] [%]
Cc1ccc(C)c(Cn2nc3n(CCC(C)C)c(=O)c4sccc4n3c2=O)c1,11.36,0.71,-24.6
COc1ccc(NC(=O)Cn2nc3ccc(SCc4ccc(Cl)cc4)nn3c2=O)cc1Cl,-2.5,38.9,-13.55
O=c1c2nnc(SCc3cccc(F)c3)n2ccn1-c1ccc(Br)cc1,8.43,4.16,-10.68
CC(C)c1ccc(Cn2c(=O)c3sccc3n3c(SCc4cccc(C(F)(F)F)c4)nnc23)cc1,5.43,-0.58,-12.8
O=C(CSc1nnc2c3cc(-c4ccccc4)nn3ccn12)NCc1ccc(Cl)cc1,14.11,6.05,-28.72
COc1ccc(NC(=O)c2ccc3nn(CC(=O)Nc4ccc(S(C)(=O)=O)cc4)c(=O)n3c2)cc1,1.84,15.13,-4.16
CCc1ccccc1NC(=O)Cn1nc2c(SC3CCCCC3)nccn2c1=O,9.89,-0.63,-27.01
COc1ccc(NC(=O)Cn2nc3nc(Nc4ccc(F)cc4)ccn3c2=O)cc1F,11.34,0.24,-11.45
COc1ccc(NC(=O)Cn2nc3c(Sc4cccc(C)c4)nccn3c2=O)cc1Cl,5.17,12.08,-20.89
COc1cccc(CNC(=O)CSc2nnc3c4cc(-c5ccc(C)cc5)nn4ccn23)c1,-13.2,4.52,-12.58
